# Measured values taken from PubChem BioAssay (Tox21).
# Inconclusive results are not listed. Entries that show only a call come without a potency. Activity calls are given as the source filed them. Calls come from the whole dose curve; as a rule, active = well fitted cell-killing curve with a large enough effect in the repeat runs; inconclusive = weak or mixed curves, or effect the other way; inactive = no such curve, though single readings can be large or run the other way.
# Assay: qHTS assay to identify small molecule agonists of the farnesoid-X-receptor (FXR) signaling pathway - cell viability counter screen (AID 743218); note: nearly all actives have a fitted effect of over 45% in size
# Details: FXR-bla HEK293T viability, CellTiter-Glo luminescence, 16 h; series mostly up to 62.6 µM
# Description: U.S. Tox21 Program National Center for Advancing Translational Sciences [NCATS] NIH Chemical Genomics Center [NCGC] U.S. Environmental Protection Agency [EPA] National Institutes of Environmental Health Sciences [NIEHS] National Toxicology Program [NTP] U.S. Food and Drug Administration [FDA] Tox21 Assay Overview: The farnesoid-X-receptor (FXR), a nuclear hormone receptor, is highly expressed in liver, intestine, kidney and adrenal cortex. Natural ligands of FXR are the bile acids (Cholic acid, Chenodeoxy cholic acid etc). FXR is an important regulator of diverse metabolic pathways, including the bile acid homeostasis, lipid and glucose metabolisms. FXR regulates the expression of target genes by binding either as a monomer or as a heterodimer with the retinoid X receptor (RXR). Numerous studies have reported that FXR exerts protective function during cholestasis, diabetes, liver regeneration, and cancer. To identify compounds that activate FXR signaling, GeneBLAzer FXR-UAS-bla HEK 293T cell line (Invitrogen, Carlsbad, CA) containing a beta-lactamase reporter gene under the control of a UAS response element was used to screen the Tox21 10K compound library. The cytotoxicity of the Tox21 compound library against the FXR-bla cell line was tested in parallel by measuring the cell viability using CellTiter-Glo assay in the same wells.
# Tox21 Assay Protocol Summary: FXR-bla cells were dispensed at 5000 cells/5uL/well in 1536-well black wall/clear bottom plates using a Multidrop Combi (Thermo Fisher Scientific, Waltham, MA) dispenser. After the assay plates were incubated at 37 C and 5% CO2 for 5 h, 23 nL of compounds dissolved in DMSO, positive controls or DMSO only was transferred to the assay plate by a Pintool station (Kalypsys, San Diego, CA). The assay plates were incubated at 37C for 16 h. After 1 uL of LiveBLAzerTM B/G FRET substrate was added using a Bioraptr Flying Reagent Dispenser (FRD) workstation (Beckman Coulter, Indianapolis, IN), the plates were incubated at room temperature for 2 h, and fluorescence intensity was measured by an Envision plate reader (PerkinElmer, Shelton, CT). For cell viability readout that measures cytotoxicity, 4uL/well of CellTiter-Glo reagent was added into the assay plates using a Bioraptr FRD. After 30 min incubation at room temperature, the luminescence intensity in the plates was measured using a ViewLux plate reader (PerkinElmer).
# Potency is the fitted concentration of half-maximal effect.
SMILES,Potency,"viability change, negative = cytotoxic"
CN(C)c1ccc(N(C)C)cc1,inactive,–
O=Cc1ccc2c(c1)OCO2,inactive,–
ClCc1cccc(Cl)c1,inactive,–
C[C@@H]1CC[C@H]2[C@@H](C)C(=O)O[C@@H]3O[C@@]4(C)CC[C@@H]1[C@]32OO4,inactive,–
CCC(COC(=O)c1cc(OC)c(OC)c(OC)c1)(c1ccccc1)N(C)C (stereo not given),inactive,–
C[C@]12CC[C@H]3[C@@H](CCC4=CC(=O)CC[C@@H]43)[C@@H]1CC[C@@H]2OC(=O)CCC1CCCCC1,inactive,–
CCOP(=O)(OCC)SCCSCC,inactive,–
O=C(CBr)Nc1ccc(Cl)cc1C(=O)c1ccccc1F,inactive,–
COC(=O)c1cncn1C(C)c1ccccc1 (stereo not given),inactive,–
Brc1ccccc1,inactive,–
NCC(CC(=O)O)c1ccc(Cl)cc1 (stereo not given),–,0.276% [at 0.55 µM] (inactive)
CCCN(CCC)c1c([N+](=O)[O-])cc(S(C)(=O)=O)cc1[N+](=O)[O-],inactive,–
NS(=O)(=O)C(F)(F)C(F)(F)C(F)(F)C(F)(F)C(F)(F)C(F)(F)C(F)(F)C(F)(F)F,54.9 µM (active),–
BrCCCCBr,inactive,–
CCOc1ccc(C(C)(C)COCc2cccc(Oc3ccccc3)c2)cc1,inactive,–
Oc1ccc(Cl)c(Cl)c1Cl,inactive,–
CC(C)N(C(=O)COc1nnc(C(F)(F)F)s1)c1ccc(F)cc1,inactive,–
CS/C(C)=N/OC(=O)N(C)SN(C)C(=O)O/N=C(\C)SC,inactive,–
CCOP(=O)(OCC)O/C(=C/Cl)c1ccc(Cl)cc1Cl,inactive,–
Clc1ccc(C2(Cn3cncn3)CC(Br)CO2)c(Cl)c1 (stereo not given),inactive,–

SMILES,Potency,"viability change, negative = cytotoxic"
OC(c1ccc(Cl)cc1)(c1ccc(Cl)cc1)c1cccnc1,inactive,–
O=[N+]([O-])c1ccc(F)c([N+](=O)[O-])c1,2.21 µM (active),–
C[N+](C)(C)CCCl,inactive,–
C=CCCl,inactive,–
COc1cc(CC(C)N)cc2c1OCO2 (stereo not given),inactive,–
NC(=O)C(Cl)(Cl)Cl,inactive,–
CC(=O)NC1CCSC1=O (stereo not given),inactive,–
CCCCc1c(C)nc(NCC)nc1OS(=O)(=O)N(C)C,inactive,–
Cc1ccc(-c2c(Cl)nc(C#N)n2S(=O)(=O)N(C)C)cc1,inactive,–
CC(C)(CCl)C(=O)Cl,inactive,–
CCCN(CCCl)c1c([N+](=O)[O-])cc(C(F)(F)F)cc1[N+](=O)[O-],inactive,–
C(=NC1CCCCC1)=NC1CCCCC1,11 µM (active),–
CC(O)(CS(=O)(=O)c1ccc(F)cc1)C(=O)Nc1ccc(C#N)c(C(F)(F)F)c1 (stereo not given),inactive,–
O=[N+]([O-])c1ccccc1CCl,inactive,–
CCCCCCCCCC(=O)O[C@H]1CC[C@H]2[C@@H]3CCC4=CC(=O)CC[C@@H]4[C@H]3CC[C@]12C,inactive,–
CCCCNP(N)(N)=S,inactive,–
CCOP(=S)(OCC)Oc1nc(Cl)c(Cl)cc1Cl,inactive,–
CCOC(=O)C(Cl)C(C)=O (stereo not given),inactive,–
OCCCBr,inactive,–
COc1nn(C(=O)NS(=O)(=O)c2ccccc2OC(F)(F)F)c(=O)n1C,inactive,–
